In the library only some 3.5% were active in any assay of this set; here they are far more common.
BoNT-A LC inh2 – blocks Botulinum neurotoxin A light chain protease; AID 588499; hit rate 0.17% among 360,000; multiplex microsphere protease substrate cleavage, flow cytometry; inhibition, % at 10 µM
Autofluor counter – compound fluorescence in toxin protease inhibitor counterscreen; compound autofluorescence counterscreen, microsphere flow cytometry; hits give high values; fluorescence intensity (concentration not given with the values); AID 624483; hit rate 3.1% among 360,000; in the data active means fluorescence intensity above about 16000; inconclusive means no clear call, values can overlap the other calls
Anthrax LF inh2 – blocks Bacillus anthracis lethal factor protease | P15917 | multiplex microsphere protease cleavage assay, LF | inhibition, % at 10 µM | hit rate 0.12% among 360,000 | AID 588501
Target sequence (P15917 whole entry, looked up): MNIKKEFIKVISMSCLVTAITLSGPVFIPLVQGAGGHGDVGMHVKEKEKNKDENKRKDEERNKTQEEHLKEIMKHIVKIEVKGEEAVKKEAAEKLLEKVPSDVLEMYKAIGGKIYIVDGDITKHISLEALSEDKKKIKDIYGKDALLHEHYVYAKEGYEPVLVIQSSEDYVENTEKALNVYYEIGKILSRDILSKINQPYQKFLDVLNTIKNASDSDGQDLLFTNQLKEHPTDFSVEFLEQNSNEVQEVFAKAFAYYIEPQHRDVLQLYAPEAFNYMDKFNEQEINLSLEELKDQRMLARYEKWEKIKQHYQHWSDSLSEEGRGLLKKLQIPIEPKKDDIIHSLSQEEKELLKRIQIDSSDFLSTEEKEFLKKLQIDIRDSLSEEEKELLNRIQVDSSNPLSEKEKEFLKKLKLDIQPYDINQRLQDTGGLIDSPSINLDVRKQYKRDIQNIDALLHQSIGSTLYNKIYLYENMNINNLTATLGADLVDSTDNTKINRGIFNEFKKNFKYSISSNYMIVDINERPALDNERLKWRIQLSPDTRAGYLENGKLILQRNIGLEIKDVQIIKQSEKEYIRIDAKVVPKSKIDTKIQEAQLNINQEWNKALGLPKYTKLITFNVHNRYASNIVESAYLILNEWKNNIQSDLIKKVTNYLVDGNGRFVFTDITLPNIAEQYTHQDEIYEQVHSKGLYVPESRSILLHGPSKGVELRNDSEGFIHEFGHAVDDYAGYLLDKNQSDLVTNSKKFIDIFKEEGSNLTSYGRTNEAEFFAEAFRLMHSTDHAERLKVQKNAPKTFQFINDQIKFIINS
BoNT F protease – inhibitors of Botulinum neurotoxin F light chain protease | hit rate 0.22% among 360,000 | inhibition, % at 10 µM | Multiplex microsphere protease cleavage assay, flow cytometry; in the data active means inhibition above about 35%, passing the limit was not always enough; inconclusive means no clear call, values can overlap the other calls
Hits are given with their value. Unless noted, no stated cut-off is given here; in the data, active means inhibition above about 30%; inconclusive means no clear call, values can overlap the other calls; inactive means below that.

For CCOc1ccccc1N1CCN(C(=O)c2cc[n+]([O-])cc2)CC1 the results were BoNT-A LC inh2 inactive, Autofluor counter inactive, Anthrax LF inh2 inactive and BoNT F protease inactive.
O=C(CSc1ccc2nnc(-c3cccc(F)c3)n2n1)NCC1CCCO1 (stereo unspecified) was read as BoNT-A LC inh2 inactive, Autofluor counter 22186, Anthrax LF inh2 inactive and BoNT F protease inactive.
`CCOC(=O)/C(C(N)=NCCCO)=C(/O)c1ccccc1` gave BoNT-A LC inh2 inactive, Autofluor counter inactive, Anthrax LF inh2 inactive and BoNT F protease inactive.
Screening CC(C)Sc1nc(C(F)(F)F)cc(=O)n1-c1ccccc1 returned BoNT-A LC inh2 inconclusive, Autofluor counter 20162, Anthrax LF inh2 inactive and BoNT F protease inactive.
For CN(C)CCCNC(=O)c1cccc(-c2cnc3cccnn23)c1 the results were BoNT-A LC inh2 inactive, Autofluor counter inactive, Anthrax LF inh2 inactive and BoNT F protease inactive.
For N#Cc1nc(-c2ccc(Cl)cc2)oc1NCc1cccc2c1OCO2 the results were BoNT-A LC inh2 inactive, Autofluor counter 19143, Anthrax LF inh2 inactive and BoNT F protease inactive.
For COc1ccc(-n2c(C(C)n3nc(C)c([N+](=O)[O-])c3C)n[nH]c2=S)cc1 (stereo unspecified) the results were BoNT-A LC inh2 inactive, Autofluor counter inactive, Anthrax LF inh2 inactive and BoNT F protease inactive.
Nc1[nH]c(C(=O)c2ccccc2)c(-c2ccccc2Cl)c1C(=O)c1ccccc1 was read as BoNT-A LC inh2 inactive, Autofluor counter inactive, Anthrax LF inh2 inactive and BoNT F protease inactive.
For COc1ccc(CNc2oc(COc3ccc(Cl)cc3)nc2C#N)cc1 the results were BoNT-A LC inh2 inactive, Autofluor counter 20982, Anthrax LF inh2 inactive and BoNT F protease inactive.
For CCOC(=O)N1CCC(Nc2c(-c3ccccc3)c(=O)c2=O)CC1 the results were BoNT-A LC inh2 inactive, Autofluor counter 20189, Anthrax LF inh2 inactive and BoNT F protease inactive.
For Cc1noc(C)c1COC(=O)CCOc1ccccc1 the results were BoNT-A LC inh2 inactive, Autofluor counter 17725, Anthrax LF inh2 inactive and BoNT F protease inactive.
For CC1(C)Cc2c(sc3nn[nH]c(=O)c23)CO1 the results were BoNT-A LC inh2 inactive, Autofluor counter inactive, Anthrax LF inh2 inactive and BoNT F protease inactive.
O=C1CCC(C(=O)N2CCCO2)CN1Cc1cccc(C(F)(F)F)c1 (stereo unspecified) was read as BoNT-A LC inh2 inactive, Autofluor counter inactive, Anthrax LF inh2 inactive and BoNT F protease inactive.
Cc1ccnc(-n2c(-c3ccccc3)nc3ccccc3c2=O)c1 was read as BoNT-A LC inh2 inactive, Autofluor counter 19731, Anthrax LF inh2 inactive and BoNT F protease inactive.
For COc1ccccc1NC(=O)N(CCN1CCCC1)Cc1cc2cc(C)ccc2[nH]c1=O the results were BoNT-A LC inh2 inactive, Autofluor counter 23245, Anthrax LF inh2 inactive and BoNT F protease inactive.
CCOc1ccccc1N1CCN(Cc2cccc(OC)c2OC)CC1 was read as BoNT-A LC inh2 inactive, Autofluor counter 16205, Anthrax LF inh2 inactive and BoNT F protease inactive.
Screening CCCOc1ccc(-c2nn(-c3ccccc3)cc2/C=C2\SC(=S)N(C3CCS(=O)(=O)C3)C2=O)cc1 (stereo unspecified) returned BoNT-A LC inh2 49, Autofluor counter inactive, Anthrax LF inh2 47 and BoNT F protease 40.
For Cc1ccc(S(=O)(=O)NC(=O)c2cccn2C)cc1 the results were BoNT-A LC inh2 inactive, Autofluor counter 16326, Anthrax LF inh2 inactive and BoNT F protease inactive.
Screening Brc1ccc(CSc2nnc(-c3cnccn3)n2Cc2ccco2)cc1 returned BoNT-A LC inh2 inactive, Autofluor counter inactive, Anthrax LF inh2 inactive and BoNT F protease inactive.
`COCc1nnc(NC(=O)CSc2ccccc2)s1` gave BoNT-A LC inh2 inactive, Autofluor counter 22373, Anthrax LF inh2 inactive and BoNT F protease inactive.
For O=C1c2ccccc2C(c2nnnn2-c2ccc3c(c2)OCCO3)N1CCc1ccccc1F (stereo unspecified) the results were BoNT-A LC inh2 inactive, Autofluor counter inactive, Anthrax LF inh2 inactive and BoNT F protease inactive.
Screening O=[N+]([O-])c1cc(F)c(N2CCOCC2)cc1N1CCCCC1 returned BoNT-A LC inh2 inactive, Autofluor counter 24982, Anthrax LF inh2 inactive and BoNT F protease inactive.
O=C(NCC(c1ccc(F)cc1)N1CCOCC1)c1nn(-c2ccccc2)c(=O)c2ccccc12 (stereo unspecified) was read as BoNT-A LC inh2 inactive, Autofluor counter inactive, Anthrax LF inh2 inactive and BoNT F protease inactive.
Screening CSC12CCCN(CCC(C(C)(C)C)C1)C2=O (stereo unspecified) returned BoNT-A LC inh2 inactive, Autofluor counter inactive, Anthrax LF inh2 inactive and BoNT F protease inactive.
`CC(C)CC1(C)NC(=O)N(CC(=O)Nc2ccccc2Br)C1=O` (stereo unspecified) gave BoNT-A LC inh2 inactive, Autofluor counter inactive, Anthrax LF inh2 inactive and BoNT F protease inactive.
Screening CCOc1ccc(-c2cc(C(=O)NCc3ccccc3)[nH]n2)c(C)c1 returned BoNT-A LC inh2 inactive, Autofluor counter inactive, Anthrax LF inh2 inactive and BoNT F protease inactive.
COCCNS(=O)(=O)c1cc(OC)c(C)cc1C was read as BoNT-A LC inh2 inactive, Autofluor counter inactive, Anthrax LF inh2 inactive and BoNT F protease inactive.
`O=C(Nc1cccc(-c2nc3ncccc3o2)c1)c1cc2ccccc2o1` gave BoNT-A LC inh2 inactive, Autofluor counter inactive, Anthrax LF inh2 inactive and BoNT F protease inactive.
`CN1C(=O)CC(NNC(=O)c2ccc(Cl)cc2)C1=O` (stereo unspecified) gave BoNT-A LC inh2 inactive, Autofluor counter 22298, Anthrax LF inh2 inactive and BoNT F protease inactive.
For O=c1[nH]c(N/N=C/c2ccccc2)nc2ccccc12 the results were BoNT-A LC inh2 inactive, Autofluor counter 16682, Anthrax LF inh2 inactive and BoNT F protease inactive.
C[C@@H]1CN([C@H](C)CO)C(=O)CCCn2nncc2CO[C@H]1CN(C)S(=O)(=O)c1ccc(C#N)cc1 was read as BoNT-A LC inh2 inactive, Autofluor counter inactive, Anthrax LF inh2 inactive and BoNT F protease inactive.
For c1ccc(Cn2nnc3c(NCCN4CCOCC4)ncnc32)cc1 the results were BoNT-A LC inh2 inactive, Autofluor counter 22975, Anthrax LF inh2 inactive and BoNT F protease inactive.
For CN(CC(=O)NCC1CCCO1)S(=O)(=O)c1ccc2ccccc2c1 (stereo unspecified) the results were BoNT-A LC inh2 inactive, Autofluor counter inactive, Anthrax LF inh2 inactive and BoNT F protease inactive.
Screening COc1ccc(C(=O)c2oc3ccccc3c2N)cc1 returned BoNT-A LC inh2 inactive, Autofluor counter 20810, Anthrax LF inh2 inactive and BoNT F protease inactive.
For Nc1ccn(CCCN2CCN(C(=O)C3CC3)CC2)c(=O)n1 the results were BoNT-A LC inh2 inactive, Autofluor counter inactive, Anthrax LF inh2 inactive and BoNT F protease inactive.
`COc1ccccc1N1CCN(Cc2ccc(OC)c(OC)c2OC)CC1` gave BoNT-A LC inh2 inactive, Autofluor counter inconclusive, Anthrax LF inh2 inactive and BoNT F protease inactive.
CCCCCCn1c2c(c(=N)c3c1CCC3)CCC2 was read as BoNT-A LC inh2 inconclusive, Autofluor counter 22477, Anthrax LF inh2 inactive and BoNT F protease inactive.
Screening CC(C)(C)NC(=O)C1(C)CCC(=O)N1CCCn1ccnc1 (stereo unspecified) returned BoNT-A LC inh2 inactive, Autofluor counter inactive, Anthrax LF inh2 inactive and BoNT F protease inactive.
Cc1ccc(S(=O)(=O)N2[C@@H](c3ccc(Br)cc3)C(C(=O)O)=CC[C@H]2c2cccs2)cc1 was read as BoNT-A LC inh2 inactive, Autofluor counter inactive, Anthrax LF inh2 inactive and BoNT F protease inactive.
